# From PubChem BioAssay (EPA / NIEHS)
# Inconclusive results are not listed. The source made the active and inactive calls. Rule for the calls: active = hit-call score of the fitted dose curve at least 0.9, where 1 is the maximum; inconclusive = response in the unintended direction; inactive = score below 0.9.
# Molecular target: human Vitamin D Receptor (VDR), VDR (gene 7421) (UniProt P11473)
# Test: ATG_VDR_TRANS: Attagene TRANS-FACTORIAL HepG2 Assay for human Vitamin D Receptor (VDR) (AID 2283022)
# Procedure: ATG_TRANS is a cell-based, multiplexed-readout assay that uses HepG2, a human liver cell line, with measurements taken at 24 hours after chemical dosing in a 24-well plate.ATG_VDR_TRANS is one of 30 assay component(s) measured or calculated from the ATG_TRANS assay. It is designed to make measurements of mRNA induction, a form of inducible reporter, as detected with fluorescence intensity signals by Reverse transcription polymerase chain reaction (RT-PCR) and Capillary electrophoresis technology.Data from the assay component ATG_VDR_TRANS was analyzed into 1 assay endpoint. This assay endpoint, ATG_VDR_TRANS, was analyzed in the positive analysis fitting direction relative to DMSO as the negative control and baseline of activity. Using a type of inducible reporter, measures of mRNA for gain-of-signal activity can be used to understand the reporter gene at the transcription factor-level as they relate to the gene VDR. Furthermore, this assay endpoint can be referred to as a primary readout, because this assay has produced multiple assay endpoints where this one serves a reporter gene function. To generalize the intended target to other relatable targets, this assay endpoint is annotated to the nuclear receptor intended target family, where the subfamily is non-steroidal.
# Human liver HepG2 cells are transiently transfected with multiple reporter transcription units (MRTUs) in 6-well plates using FuGene 6 reagent (Roche; 3 ml FuGene/1 mg DNA). The MRTU constructs are regulated by a cis-regulating element (promoter). […] A major difference between the CIS and TRANS system is that in CIS activities of endogenous TFs are measured, whereas the TRANS assay evaluates changes in activities of exogenous, chimeric NR-Gal4 proteins. […] At the end of 24 hour incubation, total RNA was isolated using TriZol reagent (Invitrogen). The isolated RNA is then reverse-transcribed using oligo(dT) primer and Mo-MLV reverse transcriptase (Invitrogen) with DNAse I (Ambion) treatment for 30 min. The one-tenth of the produced cDNA was amplified by PCR using Taq DNA polymerase (Invitrogen) and two reporter sequence-specific primers. The PCR products were fluorescently labeled by primer extension with 6-arboxyfluorescein (6-FAM) 5'-labeled reporter sequence-specific primer (2 min at 95 C, 20 s at 68 C and 10 min at 72 C) and these products were digested with 5U of HpaI (New England Biolabs) for 2h at 37 C. The fragments were purified using Qiaquick PCR columns (Qiagen), analyzed on an ABI 3130xL genetic analyzer (Applied Biosystems) with peak positions identified by using a set of X-rhodamine (ROX)-labeled MapMarker1000 molecular weight standards (BioVentures). The raw capillary electrophoresis data was processed using Attagraph software (Attagene).
# human Vitamin D Receptor (VDR), VDR (gene 7421), sequence (P11473 whole entry, looked up): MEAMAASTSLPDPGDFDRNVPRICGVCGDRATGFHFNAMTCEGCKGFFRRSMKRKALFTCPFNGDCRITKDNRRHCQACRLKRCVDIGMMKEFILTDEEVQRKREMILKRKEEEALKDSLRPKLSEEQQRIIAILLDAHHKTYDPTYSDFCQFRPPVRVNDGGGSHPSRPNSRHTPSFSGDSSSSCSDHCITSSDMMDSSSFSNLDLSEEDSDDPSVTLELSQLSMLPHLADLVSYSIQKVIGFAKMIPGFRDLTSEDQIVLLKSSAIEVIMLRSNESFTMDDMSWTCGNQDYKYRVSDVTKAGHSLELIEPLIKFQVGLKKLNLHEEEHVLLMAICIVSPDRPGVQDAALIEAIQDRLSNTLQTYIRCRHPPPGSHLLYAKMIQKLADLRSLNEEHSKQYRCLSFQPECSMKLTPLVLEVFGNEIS
row,SMILES,outcome
1,Nc1c(Oc2ccccc2)cc(O)c2c1C(=O)c1ccccc1C2=O,inactive
2,C=CC(Cl)CCl (stereo not given),inactive
3,N#Cc1cccnc1,inactive
4,FC(F)OCC(F)(F)C(F)(F)F,inactive
5,CCCCOP(=O)(CCCC)OCCCC,inactive
6,CCOC(=O)C(SP(=S)(OC)OC)c1ccccc1 (stereo not given),inactive
7,ClCCN1CCOCC1,inactive
8,ClCCCCl,inactive
9,O=C(O)CC(O)(CC(=O)O)C(=O)O,inactive
10,O=C(CBr)c1ccc(O)cc1,inactive
11,OC(Cc1ccccc1Cl)(Cn1cncn1)C1(Cl)CC1 (stereo not given),inactive
12,C=CC(=O)NC(C)(C)CC(C)=O,inactive
13,CC(=Cc1ccccc1)[N+](=O)[O-],inactive
14,CCCSP(=S)(OCC)Oc1ccc(Cl)cc1Cl (stereo not given),inactive
15,N#Cc1ccncc1,inactive
16,Cc1cc(-c2cc(C)c(N)c(C)c2)cc(C)c1N,inactive
17,OC[P+](CO)(CO)CO,inactive
18,N#Cc1ccccc1N,inactive
19,Cc1cc(Cl)ccc1O,inactive
20,Nc1cccnc1,inactive

row,SMILES,outcome
1,CN(C)CCN(C)C,inactive
2,BrCC(Br)c1ccccc1 (stereo not given),inactive
3,CC(C)(C)c1ccc(CCOc2ncnc3ccccc23)cc1,inactive
4,CCOC(=O)c1ccccc1S(=O)(=O)NC(=O)Nc1nc(Cl)cc(OC)n1,inactive
5,CCNc1nc(NCC)nc(SC)n1,inactive
6,CC1CC(=O)O1 (stereo not given),inactive
7,O=S1(=O)OC(c2cc(Br)c(O)c(Br)c2)(c2cc(Br)c(O)c(Br)c2)c2ccccc21,inactive
8,CCCCCCCCCCCCCCC(Br)C(=O)O (stereo not given),inactive
9,CC(C)(c1ccc(O)c(-c2ccccc2)c1)c1ccc(O)c(-c2ccccc2)c1,inactive
10,CN(C)C(=S)S,inactive
11,CC1(C)COP(Oc2ccccc2)OC1,inactive
12,C1CCC(C2CCCCC2)CC1,inactive
13,C=CCOC(N)=O,inactive
14,CN(C1CCCCC1)C1CCCCC1,inactive
15,N#Cc1ccc(Cl)cc1,inactive
16,O=NN1CCCCCC1,inactive
17,C#CCOC(=O)/C=C(C)/C=C/CC(C)CCCC(C)C (stereo not given),inactive
18,O=C(Cl)OCCOCCOC(=O)Cl,inactive
19,CC(C)N(C(=O)CCl)c1ccccc1,inactive
20,CCOP(=S)(OCC)SCS(=O)(=O)C(C)(C)C,inactive
